From PubChem BioAssay (NCI)
This is part of a sample that, as a whole, favours compounds with a hit. Of some 83,000 tested, about 20% had one in any assay.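 Compound tested at a single concentration for 48 hours in 96-well plates; a percent growth value below 10 was scored as active.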 Unmarked numbers belong to inactive results. Active and inactive are the calls of the source.

tested on: SN12C renal; test: NCI-60 one-dose screen, 48 h (100 = growth as untreated, 0 = no growth, -100 = all killed); conditions: 10 µM unless noted

| Compound | growth |
| --- | --- |
| O=c1oc2ccc(Br)cc2c(=O)n1-c1ccc(F)cc1F | 6.17% (active) |
| O=c1c2cc(F)cc(Cl)c2sc2c(Cl)nc3ccccc3c12 | 76.8% |
| O=C(CCN1C(=O)c2ccccc2C1=O)Nc1ccc(Cl)cc1 | 75.3% |
| O=c1oc2ccc(Cl)cc2c(=O)n1-c1ccc(Cl)cc1F | 2.13% (active) |
| O=C(Nc1ccc(F)cc1F)c1cc(Cl)ccc1O | 2.94% (active) |
| O=c1oc2ccc(I)cc2c(=O)n1-c1ccc(Cl)cc1F | 2.21% (active) |
| CC1=C(C(=O)OCC2CCN(C(=O)OC(C)(C)C)CC2)[C@@H](c2cccc(C#N)c2)C2=C(CC(C)(C)CC2=O)N1 | 42.7% |
| COc1cccc(/C=C/C(=O)c2c(C)nc3ccccc3c2/C=C/c2ccccc2)c1OC | 31.1% |
| O=c1oc2ccc(F)cc2c(=O)n1-c1ccc(F)cc1F | 24.9% |
| O=C1c2cc(I)ccc2Oc2cc([N+](=O)[O-])ccc2N1c1ccc(Cl)cc1F | 90.8% |
| O=c1oc2ccc(-c3ccc(F)cc3F)cc2c(=O)n1-c1ccc(Cl)c(C(F)(F)F)c1 | 11.2% |
| COc1ccc(/C=C/C(=O)c2c(C)nc3ccccc3c2/C=C/c2ccccc2)cc1O | 62.2% |
| O=c1oc2ccc(-c3ccc(F)cc3F)cc2c(=O)n1-c1cccc(C(F)(F)F)c1 | 4.72% (active) |
| COc1ccc(OC)c(/C=C/C(=O)c2c(C)nc3ccccc3c2/C=C/c2ccccc2)c1 | 58.1% |
| O=C(CCc1nnc2sc(COc3ccccc3)nn12)c1nc2ncccc2[nH]1 | 96.3% |
| O=C(COc1cc(O)c2c(=O)cc(-c3ccccc3)oc2c1)Nc1ccccc1 | 89.9% |
| O=C(CCc1nnc2sc(-c3ccc(Cl)cc3Cl)nn12)c1nc2ncccc2[nH]1 | -7.29% (active) |
| O=C1c2cc(Cl)ccc2Oc2cc([N+](=O)[O-])ccc2N1c1ccc(F)cc1F | 101% |
| O=C(CCc1nnc2sc(Cc3ccccc3Cl)nn12)c1nc2ncccc2[nH]1 | 87.3% |

| Compound | growth |
| --- | --- |
| Nc1ccc(-c2nn3c(CCC(=O)c4nc5ncccc5[nH]4)nnc3s2)c(O)c1 | 87.8% |
| O=C(c1ccccc1)N(CCc1ccc(Cl)cc1)C(=S)N(C(=O)c1ccccc1)c1ccccc1 | 100% |
| C#CCn1cc(C=C2C(=O)N(C)C(=O)N(C)C2=O)c2cc(Cl)ccc21 | 101% |
| O=C(Nc1ccc(I)cc1F)c1cc(Br)ccc1O | 3.31% (active) |
| Cc1nc2ccccc2c(/C=C/c2ccccc2)c1C(=O)/C=C/c1ccc(Cl)cc1 | 19.7% |
| O=C(Nc1ccc(F)cc1F)c1cc(Br)ccc1O | -7.89% (active) |
| O=C1NC(=S)NC(=O)C1=Cc1cn(Cc2cn(Cc3cccc4ccccc34)nn2)c2ccccc12 | 94.4% |
| COc1c(B(O)O)cccc1-c1nc2ccc3n[nH]c(F)c3c2c2c1CCCC2 | 62.6% |
| COc1c(B(O)O)cccc1-c1nc2ccc3[nH]ncc3c2c2c1C1CCC2C1 (stereo unspecified) | 59.8% |
| O=C(c1ccccc1)N(C(=S)NCCc1ccc(Cl)cc1)c1ccc(Cl)cc1 | 66.1% |
| O=C(Nc1ccc(I)cc1F)c1cc(F)ccc1O | 0.104% (active) |
| CC1=C(C(=O)OCC2CCN(C(=O)OC(C)(C)C)CC2)[C@H](c2cccc(Br)c2)C2=C(CC(C)(C)CC2=O)N1 | 31.2% |
| O=c1oc2ccc(F)cc2c(=O)n1-c1ccc(Br)cc1F | -4.08% (active) |
| O=c1oc2ccc(I)cc2c(=O)n1-c1ccc(I)cc1F | 4.52% (active) |
| O=c1oc2ccc(I)cc2c(=O)n1-c1ccc(F)cc1F | 10.9% |
| Cn1cc([C@@H]2Nc3ccc4[nH]ncc4c3[C@H]3[C@H]4CCC(C4)[C@H]32)c(C(F)(F)F)n1 | 50.6% |
| O=C(Nc1ccc(Cl)cc1F)c1cc(Br)ccc1O | 1.01% (active) |
| O=c1oc2ccc(Cl)cc2c(=O)n1-c1ccc(I)cc1F | -1.14% (active) |
| O=C(Nc1ccc(I)cc1F)c1cc(Cl)ccc1O | 2.43% (active) |

tested on: UO-31 renal; test: as above; conditions: 10 µM unless noted

| Compound | growth |
| --- | --- |
| O=c1oc2ccc(Br)cc2c(=O)n1-c1ccc(F)cc1F | 3.24% (active) |
| O=c1c2cc(F)cc(Cl)c2sc2c(Cl)nc3ccccc3c12 | 72.6% |
| O=C(CCN1C(=O)c2ccccc2C1=O)Nc1ccc(Cl)cc1 | 50.1% |
| O=c1oc2ccc(Cl)cc2c(=O)n1-c1ccc(Cl)cc1F | 6.59% (active) |
| O=C(Nc1ccc(F)cc1F)c1cc(Cl)ccc1O | -0.334% (active) |
| O=c1oc2ccc(I)cc2c(=O)n1-c1ccc(Cl)cc1F | 2.47% (active) |
| CC1=C(C(=O)OCC2CCN(C(=O)OC(C)(C)C)CC2)[C@@H](c2cccc(C#N)c2)C2=C(CC(C)(C)CC2=O)N1 | 42.1% |
| COc1cccc(/C=C/C(=O)c2c(C)nc3ccccc3c2/C=C/c2ccccc2)c1OC | 48.8% |
| O=c1oc2ccc(F)cc2c(=O)n1-c1ccc(F)cc1F | 26% |
| O=C1c2cc(I)ccc2Oc2cc([N+](=O)[O-])ccc2N1c1ccc(Cl)cc1F | 63.6% |
| O=c1oc2ccc(-c3ccc(F)cc3F)cc2c(=O)n1-c1ccc(Cl)c(C(F)(F)F)c1 | 75.6% |
| COc1ccc(/C=C/C(=O)c2c(C)nc3ccccc3c2/C=C/c2ccccc2)cc1O | 53.3% |
| O=c1oc2ccc(-c3ccc(F)cc3F)cc2c(=O)n1-c1cccc(C(F)(F)F)c1 | 1.41% (active) |
| COc1ccc(OC)c(/C=C/C(=O)c2c(C)nc3ccccc3c2/C=C/c2ccccc2)c1 | 60.3% |
| O=C(CCc1nnc2sc(COc3ccccc3)nn12)c1nc2ncccc2[nH]1 | 69% |
| O=C(COc1cc(O)c2c(=O)cc(-c3ccccc3)oc2c1)Nc1ccccc1 | 80.2% |
| O=C(CCc1nnc2sc(-c3ccc(Cl)cc3Cl)nn12)c1nc2ncccc2[nH]1 | -82% (active) |
| O=C1c2cc(Cl)ccc2Oc2cc([N+](=O)[O-])ccc2N1c1ccc(F)cc1F | 71.2% |
| O=C(CCc1nnc2sc(Cc3ccccc3Cl)nn12)c1nc2ncccc2[nH]1 | 63.5% |

| Compound | growth |
| --- | --- |
| Nc1ccc(-c2nn3c(CCC(=O)c4nc5ncccc5[nH]4)nnc3s2)c(O)c1 | 68.7% |
| O=C(c1ccccc1)N(CCc1ccc(Cl)cc1)C(=S)N(C(=O)c1ccccc1)c1ccccc1 | 81.7% |
| C#CCn1cc(C=C2C(=O)N(C)C(=O)N(C)C2=O)c2cc(Cl)ccc21 | 80.1% |
| O=C(Nc1ccc(I)cc1F)c1cc(Br)ccc1O | 8.84% (active) |
| Cc1nc2ccccc2c(/C=C/c2ccccc2)c1C(=O)/C=C/c1ccc(Cl)cc1 | 11.1% |
| O=C(Nc1ccc(F)cc1F)c1cc(Br)ccc1O | 1.12% (active) |
| O=C1NC(=S)NC(=O)C1=Cc1cn(Cc2cn(Cc3cccc4ccccc34)nn2)c2ccccc12 | 67.7% |
| COc1c(B(O)O)cccc1-c1nc2ccc3n[nH]c(F)c3c2c2c1CCCC2 | 41.5% |
| COc1c(B(O)O)cccc1-c1nc2ccc3[nH]ncc3c2c2c1C1CCC2C1 (stereo unspecified) | 29.3% |
| O=C(c1ccccc1)N(C(=S)NCCc1ccc(Cl)cc1)c1ccc(Cl)cc1 | 59.1% |
| O=C(Nc1ccc(I)cc1F)c1cc(F)ccc1O | 6.41% (active) |
| CC1=C(C(=O)OCC2CCN(C(=O)OC(C)(C)C)CC2)[C@H](c2cccc(Br)c2)C2=C(CC(C)(C)CC2=O)N1 | 31.2% |
| O=c1oc2ccc(F)cc2c(=O)n1-c1ccc(Br)cc1F | 5.26% (active) |
| O=c1oc2ccc(I)cc2c(=O)n1-c1ccc(I)cc1F | 8.63% (active) |
| O=c1oc2ccc(I)cc2c(=O)n1-c1ccc(F)cc1F | 7.61% (active) |
| Cn1cc([C@@H]2Nc3ccc4[nH]ncc4c3[C@H]3[C@H]4CCC(C4)[C@H]32)c(C(F)(F)F)n1 | 49.6% |
| O=C(Nc1ccc(Cl)cc1F)c1cc(Br)ccc1O | 5.96% (active) |
| O=c1oc2ccc(Cl)cc2c(=O)n1-c1ccc(I)cc1F | 7.35% (active) |
| O=C(Nc1ccc(I)cc1F)c1cc(Cl)ccc1O | 9.04% (active) |
